According to PubChem BioAssay (Tox21):
Records with an inconclusive call do not appear. Active and inactive are the calls of the source. Unless noted, calls come from the whole dose curve; as a rule, active = well fitted curve in the direction sought with a large enough effect in the repeat runs; inconclusive = weak or mixed curves; inactive = no such curve, though single readings can be large; an effect the other way counts as inactive or inconclusive.

How the values were obtained:
[1] = A CellTox Green Cytotoxicity Assay to monitor cytotoxicity in HEK293 cells - 16 hour (AID 1224888); note: nearly all actives have a fitted effect of over 35% in size
Summary of the method: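 HEK293 cells, 600/well, were preincubated 5 hours and then exposed to compounds at 37 C for up to 40 hours. A cell-impermeant cyanine dye staining dead-cell DNA was read by fluorescence at 0, 8, 16, 24, 32 and 40 h time points.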

[2] = qHTS RealTime-Glo MT Cell Viability Assay in HepG2 cells - 0 hour (AID 1224889); note: nearly all actives have a fitted effect of over 50% in size
Summary of the method: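 Real-time, nonlytic viability: 600 HepG2 cells/well mixed with NanoLuc enzyme plus prosubstrate; 5 h settle, compound (DMSO) added by pintool; luminescence monitored over 40 h at 37 C.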

[3] = A CellTox Green Cytotoxicity Assay to monitor cytotoxicity in HepG2 cells - 8 hour (AID 1224890); note: nearly all actives have a fitted effect of over 45% in size
Summary of the method: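 HepG2 cells, 600/well, preincubated 5 h with CellTox Green dye, then exposed to Tox21 compounds in DMSO at 37 C for up to 40 h. Dead-cell DNA fluorescence read at the indicated time point.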

[4] = qHTS assay to identify small molecule antagonists of the estrogen receptor alpha (ER-alpha) signaling pathway using the BG1 cell line in the presence of 0.1 nM 17-beta-estradiol - cell viability counter screen (AID 1259241); note: nearly all actives have a fitted effect of over 40% in size
Summary of the method: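 Measures cytotoxicity alongside the ER-alpha antagonist readout: VM7Luc4E2 cells, charcoal-stripped serum, 0.1 nM 17beta-estradiol final, 22 hr compound incubation at 37C, CellTiter-Fluor fluorescence.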

[5] = qHTS assay to identify small molecule antagonists of the androgen receptor (AR) signaling pathway using the MDA cell line in the presence of 0.5 nM R1881 - cell viability counter screen (AID 1259242); note: nearly all actives have a fitted effect of over 45% in size
Summary of the method: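 MDA-kb2 cells (MMTV-luciferase, AR/GR responsive) were treated with compounds plus 0.5 nM R1881 (final) for 16 hr at 37C, 0% CO2. Viability was then read in the same wells as live-cell protease fluorescence (CellTiter-Fluor, 30 min).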

[6] = qHTS assay to identify small molecule HDAC inhibitors (AID 1259364); note: top concentration of the series differs between compounds; nearly all actives have a fitted effect of over 45% in size
Summary of the method: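 Wild-type HCT-116 cells, plated overnight at 37 C, exposed to compounds 2 hr at 37 C; luminogenic HDAC-Glo substrate then added 30 min at room temperature. Luminescence reports relative endogenous class I/II HDAC activity.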

[7] = qHTS assay to identify small molecule HDAC inhibitors - cell viability counter screen (AID 1259365); note: series mostly up to about 92 µM; nearly all actives have a fitted effect of over 50% in size
Summary of the method: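 Following a 2hr exposure of overnight-plated wild-type HCT-116 cells to DMSO-delivered compounds, CellTiter-Glo was added and luminescence recorded after 30min at room temperature.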

[8] = qHTS assay to identify small molecule agonists of the sonic hedgehog signaling (Shh) pathway - cell viability counter screen (AID 1259366); note: nearly all actives have a fitted effect of over 50% in size
Summary of the method: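 After a 4hr attachment at 37C, NIH/3T3 cells bearing an integrated Gli1-driven luciferase reporter were dosed with compounds. Treatment lasted 24hr, with the final hour including CellTiter-Fluor for a fluorescence viability measurement.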

[9] = qHTS assay to identify small molecule antagonists of the sonic hedgehog signaling (Shh) pathway - cell viability counter screen (AID 1259367); note: nearly all actives have a fitted effect of over 55% in size
Summary of the method: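 Seed 3T3 Gli1-Luc cells at 2,000 per well; incubate 4 hr; add compound in DMSO, then conditioned medium; incubate at 37C with 5% CO2; add CellTiter-Fluor after 23 hr; read fluorescence 1 hr later.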

[10] = qHTS assay to identify small molecule agonists of the sonic hedgehog signaling (Shh) pathway (AID 1259368; calls by dose curve;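 note: NIH/3T3-derived 3T3Gli1-Luc cells carrying a stable Gli1-driven firefly luciferase reporter; series mostly up to about 92 µM; nearly all actives have a fitted effect of over 15% in size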)
Summary of the method: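 NIH/3T3-derived 3T3Gli1-Luc cells with stably integrated Gli1-driven firefly luciferase, 2,000 cells/well, compounds added after 4 hr. Incubated 24 hr at 37C, 5% CO2; luminescence read after 30 min with luciferase reagent at room temperature.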

[11] = qHTS assay to identify small molecule antagonists of the sonic hedgehog signaling (Shh) pathway (AID 1259369; calls by dose curve; note: nearly all actives have a fitted effect of over 45% in size)
Summary of the method: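 NIH/3T3-derived Gli1-Luc reporter cells plated 4 h, dosed with compound, then stimulated with conditioned medium for 24 h at 37 C. Firefly luciferase luminescence read after 30 min with detection reagent at room temperature.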

[12] = target: Estrogen receptor beta (Homo sapiens) (UniProt Q92731); assay: qHTS assay to identify small molecule antagonists of the estrogen receptor beta (ER-beta) signaling pathway (AID 1259378; active = well fitted inhibition curve with a large enough effect in the signal ratio in the repeat runs, not every such curve was filed as active; the % refers to the signal ratio)
Chain of Estrogen receptor beta (Homo sapiens) (Q92731 whole entry, looked up): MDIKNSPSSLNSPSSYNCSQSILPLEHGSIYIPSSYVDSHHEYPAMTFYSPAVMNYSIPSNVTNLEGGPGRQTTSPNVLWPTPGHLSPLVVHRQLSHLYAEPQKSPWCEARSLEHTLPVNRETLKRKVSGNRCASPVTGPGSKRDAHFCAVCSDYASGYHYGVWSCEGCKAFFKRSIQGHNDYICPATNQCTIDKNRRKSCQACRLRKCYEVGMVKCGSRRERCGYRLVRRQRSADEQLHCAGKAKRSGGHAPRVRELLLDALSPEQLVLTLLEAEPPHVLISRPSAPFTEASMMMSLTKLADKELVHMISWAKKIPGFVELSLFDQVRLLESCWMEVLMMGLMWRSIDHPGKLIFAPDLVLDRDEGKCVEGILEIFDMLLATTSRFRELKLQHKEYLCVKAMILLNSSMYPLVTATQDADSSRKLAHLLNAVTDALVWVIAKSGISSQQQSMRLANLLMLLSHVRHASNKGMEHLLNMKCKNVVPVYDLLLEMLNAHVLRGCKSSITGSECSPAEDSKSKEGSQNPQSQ
Summary of the method: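 ER-beta-UAS-bla HEK293T cells in 2% charcoal-stripped FBS medium treated with compound plus 1nM final 17-beta-estradiol for 16 hr at 37C. Beta-lactamase reporter read by FRET substrate fluorescence after 2 hours at room temperature.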

[13] = qHTS assay to identify small molecule agonists of the androgen receptor (AR) signaling pathway in the presence of an antagonist - cell viability counter screen (AID 1259379);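 note: MDA-kb2 human breast cancer cells carrying an MMTV luciferase reporter; series mostly up to about 92 µM; nearly all actives have a fitted effect of over 25% in size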
Summary of the method: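 MDA-kb2 cells (MMTV-luciferase, AR/GR), 3,000/well, 5 h attachment, then 3.0 µM nilutamide (final) and compounds at 15 concentrations. Viability by CellTiter-Fluor fluorescence after 16 h at 37 °C, 0% CO2, in the reporter wells.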

[14] = qHTS assay to identify small molecule agonists of the estrogen receptor beta (ER-beta) signaling pathway - cell viability counter screen (AID 1259380); note: nearly all actives have a fitted effect of over 30% in size
Summary of the method: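 ER-beta-UAS-bla HEK293T cells in medium with 2% charcoal-stripped FBS, pre-incubated 6 hr, then treated 16 hr at 37C. Cytotoxicity read in the same wells by CellTiter-Glo luminescence after 30 min at room temperature.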

[15] = qHTS assay to identify small molecule antagonists of the estrogen receptor beta (ER-beta) signaling pathway - cell viability counter screen (AID 1259382); note: series mostly up to about 92 µM; nearly all actives have a fitted effect of over 55% in size
Summary of the method: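 ER-beta-UAS-bla HEK293T cells in 2% charcoal-stripped FBS medium, treated with compound plus 1 nM 17-beta-estradiol for 16 h at 37C. Viability read by CellTiter-Glo luminescence after 30 min at room temperature in the same wells.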

[16] = target: Estrogen receptor beta (Homo sapiens) (UniProt Q92731); assay: qHTS assay to identify small molecule agonists of the estrogen receptor beta (ER-beta) signaling pathway (AID 1259377; active = well fitted activation curve with a large enough effect in the signal ratio in the repeat runs, not every such curve was filed as active; the % refers to the signal ratio)
Summary of the method: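 In HEK293T cells bearing a UAS-beta-lactamase reporter under ER-beta control, DMSO-delivered compounds were incubated for 16 hr at 37C. Activity was detected as fluorescence 2 hours after LiveBLAzer B/G FRET substrate addition.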

[17] = qHTS assay to identify small molecule phospholipidosis (PLD) inducers (AID 1259344; active = well fitted curve in the direction sought with a large enough effect; an effect the other way counts as inactive or inconclusive)
Summary of the method: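 Quantitative HTS in HepG2: compound plus LipidTOX Red dye for 24 h, paraformaldehyde fixation with Hoechst 33342, widefield high-content imaging; amiodarone as positive and DMSO as negative control.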

[18] = target: Androgen receptor (Homo sapiens) (UniProt P10275); assay: qHTS assay to identify small molecule antagonists of the androgen receptor (AR) signaling pathway using the MDA cell line in the presence of 0.5 nM R1881 (AID 1259243); note: nearly all actives have a fitted effect of over 50% in size
Chain of Androgen receptor (Homo sapiens) (P10275 whole entry, looked up): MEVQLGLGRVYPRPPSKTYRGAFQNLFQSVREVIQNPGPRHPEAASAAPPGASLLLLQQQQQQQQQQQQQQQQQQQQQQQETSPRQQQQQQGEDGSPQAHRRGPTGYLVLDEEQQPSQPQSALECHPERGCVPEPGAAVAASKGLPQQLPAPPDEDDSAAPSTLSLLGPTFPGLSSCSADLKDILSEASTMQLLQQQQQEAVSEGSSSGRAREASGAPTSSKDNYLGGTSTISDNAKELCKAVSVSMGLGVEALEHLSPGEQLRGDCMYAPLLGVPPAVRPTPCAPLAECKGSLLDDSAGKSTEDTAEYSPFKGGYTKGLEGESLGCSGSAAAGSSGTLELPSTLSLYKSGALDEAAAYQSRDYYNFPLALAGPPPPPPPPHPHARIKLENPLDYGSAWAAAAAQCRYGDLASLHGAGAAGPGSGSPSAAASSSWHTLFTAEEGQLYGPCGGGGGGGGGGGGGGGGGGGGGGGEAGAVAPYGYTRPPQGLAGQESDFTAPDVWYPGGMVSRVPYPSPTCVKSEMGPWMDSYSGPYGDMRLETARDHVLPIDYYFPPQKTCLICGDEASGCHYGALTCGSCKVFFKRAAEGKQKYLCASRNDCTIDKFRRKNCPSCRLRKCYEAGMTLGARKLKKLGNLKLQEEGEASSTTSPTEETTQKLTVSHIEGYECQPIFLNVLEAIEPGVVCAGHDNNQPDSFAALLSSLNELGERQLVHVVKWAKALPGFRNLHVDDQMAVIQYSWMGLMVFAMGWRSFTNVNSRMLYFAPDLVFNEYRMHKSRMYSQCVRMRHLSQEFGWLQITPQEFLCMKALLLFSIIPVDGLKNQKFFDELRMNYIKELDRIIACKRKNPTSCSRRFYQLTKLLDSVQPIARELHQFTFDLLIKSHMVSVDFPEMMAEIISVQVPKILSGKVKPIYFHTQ
Summary of the method: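 MDA-kb2 cells (MMTV-luciferase, responsive to AR and GR) at 3,000/well, rested 5 h at 37C, 0% CO2, then given compounds plus 0.5 nM R1881 (final) for 16 hr. Luciferase read with ONE-Glo after 30 min at room temperature.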

[19] = target: Estrogen receptor (Homo sapiens) (UniProt P03372); assay: qHTS assay to identify small molecule antagonists of the estrogen receptor alpha (ER-alpha) signaling pathway using the BG1 cell line in the presence of 0.1 nM 17-beta-estradiol (AID 1259244); note: nearly all actives have a fitted effect of over 50% in size
Chain of Estrogen receptor (Homo sapiens) (P03372 whole entry, looked up): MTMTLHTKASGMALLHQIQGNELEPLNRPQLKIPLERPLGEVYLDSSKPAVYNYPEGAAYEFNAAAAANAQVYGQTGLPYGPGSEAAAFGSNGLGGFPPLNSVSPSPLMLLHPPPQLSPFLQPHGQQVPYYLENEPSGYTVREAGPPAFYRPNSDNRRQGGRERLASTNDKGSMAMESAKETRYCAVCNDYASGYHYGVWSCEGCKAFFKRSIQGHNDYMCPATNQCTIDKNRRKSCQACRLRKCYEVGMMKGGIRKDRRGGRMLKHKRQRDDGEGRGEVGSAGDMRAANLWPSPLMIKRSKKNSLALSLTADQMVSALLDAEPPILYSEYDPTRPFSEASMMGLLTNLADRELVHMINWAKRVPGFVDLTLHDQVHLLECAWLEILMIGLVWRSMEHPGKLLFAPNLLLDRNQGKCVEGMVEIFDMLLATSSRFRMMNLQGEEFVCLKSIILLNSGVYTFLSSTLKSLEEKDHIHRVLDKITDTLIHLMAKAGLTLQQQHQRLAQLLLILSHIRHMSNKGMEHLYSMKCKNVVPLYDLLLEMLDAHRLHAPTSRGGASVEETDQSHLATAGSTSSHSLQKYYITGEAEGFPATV
Summary of the method: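 VM7Luc4E2 cells (endogenous full-length ER-alpha, 4×ERE-luciferase), kept 5 days in phenol red-free, charcoal-stripped FBS medium; 4,000 cells/well. Compounds added with 0.1 nM (final) 17beta-estradiol, 22 hr at 37C; luminescence read with ONE-Glo after 30 min.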

[20] = target: Androgen receptor (Homo sapiens) (UniProt P10275); assay: qHTS assay to identify small molecule agonists of the androgen receptor (AR) signaling pathway in the presence of an antagonist (AID 1259381; calls by dose curve; note: nearly all actives have a fitted effect of over 15% in size)
Summary of the method: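 MDA-kb2 cells carrying MMTV-luciferase (AR/GR responsive), 3,000 cells/well, co-treated with 3.0 uM nilutamide final. Compounds at 15 concentrations, 16 hr at 37C without CO2. Luciferase luminescence read after 30 min with ONE-Glo.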

Measured: Potency

CCCCCCCCS(=O)(=O)O
not listed: [16] | [17] | [18] | [19] | [20]
inactive: all other assays above

O=Cc1ccccc1S(=O)(=O)O
not listed: [17] | [18] | [19] | [20]
inactive: all other assays above

O=C(O)P(=O)(O)O
not listed: [12] | [16] | [18] | [19] | [20]
inactive: all other assays above

C=C(C)C(=O)OCCOC1CC2CC1C1C=CCC21 (stereo unspecified)
not listed: [14] | [17] | [18] | [19] | [20]
inactive: all other assays above

C[C@@H]1CCC[C@H](C)N1CCCC(O)(c1ccccc1)c1ccccn1 (stereo partly specified)
not listed: [3] | [6] | [17]
inactive: all other assays above

C[C@H]1COc2c(C3(N)CC3)c(F)cc3c(=O)c(C(=O)O)cn1c23
not listed: [14] | [16] | [18] | [19] | [20]
inactive: all other assays above

CC(C)=CCC/C(C)=C\C#N
not listed: [4] | [12] | [14] | [16] | [17] | [18] | [20]
inactive: all other assays above

CCO/C=C1\N=C(c2ccccc2)OC1=O
not listed: [10] | [17] | [18] | [19] | [20]
inactive: all other assays above
